# A selection: hits, their analogues and other compounds. The true share with any hit is near 4.6%.
# TRb SRC2 PPI: disrupts binding of human TR beta to SRC2; P10828; TRbeta-SRC2 peptide binding, fluorescence polarization; receptor liganded with 1 µM T3; Potency, µM (doses to about 106 µM), inactives show top-dose activity change, negative = inhibition, usual class: inhibitors; 280,000 tested, 0.065% active;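 further: potency means the concentration at half of the fitted maximal effect; plate controls were bound peptide for no effect and peptide without receptor for full effect; nearly all actives have a fitted effect of over 50% in size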
# Target sequence (P10828 whole entry, looked up): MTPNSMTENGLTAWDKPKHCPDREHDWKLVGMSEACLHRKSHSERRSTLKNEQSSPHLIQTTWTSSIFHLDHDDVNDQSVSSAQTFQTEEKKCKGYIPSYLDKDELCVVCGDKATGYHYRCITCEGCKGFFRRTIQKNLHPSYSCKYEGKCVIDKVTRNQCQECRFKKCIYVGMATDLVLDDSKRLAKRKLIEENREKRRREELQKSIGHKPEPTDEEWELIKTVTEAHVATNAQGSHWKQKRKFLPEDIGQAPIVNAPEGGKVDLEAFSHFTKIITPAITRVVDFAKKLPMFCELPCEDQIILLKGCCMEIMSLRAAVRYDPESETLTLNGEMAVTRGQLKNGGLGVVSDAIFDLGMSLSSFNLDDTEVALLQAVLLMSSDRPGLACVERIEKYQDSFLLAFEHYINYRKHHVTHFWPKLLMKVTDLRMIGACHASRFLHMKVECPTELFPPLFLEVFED
#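 TRb LBD 0.6 uM + Texas Red SRC2 peptide 20 nM, 1 uM T3, Tris buffer w/ 5% DMSO; compound pinned, 5 h RT; FP read ex 555/em 632; normalized to unbound and bound controls.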
# TR SRC2 fluor cs: counter-screen for TRb-SRC2 inhibitors: fluorescence interference. TRb/SRC2 Texas Red total fluorescence interference. Potency, µM (doses to about 106 µM), inactives show top-dose fluorescence change, negative = quenching. 280,000 tested, 0.29% active; active means well fitted curve in either direction with a large enough effect; inconclusive means small, poorly fitted or top-dose-only effect; further: potency means the concentration at half of the fitted maximal effect
#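 Human TRβ ligand-binding domain (0.6 uM) and Texas Red SRC2 peptide (20 nM) in Tris buffer with 1 uM T3 and 5% DMSO were incubated with pinned compound for 5 hr at ambient temperature. Total fluorescence was computed as S + 2P (555/632 nm).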
# Tau FP inhib: inhibitors of human tau fibril formation; 280,000 tested, 0.39% active; AID 1468; Potency, µM (doses to about 57.7 µM), for the others: at the top dose activity, negative = inhibition, most hits filed as inhibitors; K18 P301L tau heparin fibrillization, Alexa594 FP, 6 h; P10636; further: potency means the concentration at half of the fitted maximal effect; nearly all actives have a fitted effect of over 55% in size
# Target sequence (P10636 561-689 P618L limits assumed): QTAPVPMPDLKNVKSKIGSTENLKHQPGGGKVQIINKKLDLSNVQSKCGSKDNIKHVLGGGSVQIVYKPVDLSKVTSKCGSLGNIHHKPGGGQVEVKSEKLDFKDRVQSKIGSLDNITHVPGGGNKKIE
#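 Human K18 P301L fragment (15 uM unlabeled plus 0.24 uM Alexa 594-labeled) in 100 mM sodium acetate pH 7 with compound, aggregation induced by 20 uM heparin for 6 hr at 37 C. ThT (30 uM) added for 1 hr, then Alexa 594 FP read.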
# PNC inhibitor: perinucleolar compartment assembly inhibition; PC3M PTB-GFP, PNC prevalence imaging, 16 h; active compounds read low; activity change (PNC), negative = inhibition, % at 10 µM; 140,000 tested, 3.1% active;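 active means readout at or below -70, meaning at least 70% loss of cells showing the perinucleolar compartment, a nuclear body marking cancer cells; inconclusive means readout between -30 and a set limit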;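 further: plate controls were DMSO wells for no effect and camptothecin positive control wells for full effect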
#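 PC3M cells stably expressing PTB-GFP, 750–1000 cells/well, treated 16 h at 37 °C with compound (23 nl of library stock), in duplicate. After paraformaldehyde fixation and Hoechst stain, imaged at 20x; PNC prevalence scored by image analysis.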
# Tau ThT inhib: blocks human tau fibril formation measured by thioflavin T; recombinant tau K18 P301L, heparin-induced fibrillization, ThT fluorescence; Potency, µM (highest dose often 57.4 µM), inactives show at the highest dose activity, negative = inhibition, usual class: inhibitors; 270,000 tested, 2.1% active; P10636; AID 1460; further: potency means the concentration at half of the fitted maximal effect; nearly all actives have a fitted effect of over 55% in size
#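 In this qHTS, human K18 P301L tau is incubated with compound and heparin for 6 hr at 37 C, and Thioflavin T fluorescence then reports fibril load.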
# Tau fluor counter: counter-screen for tau fibril formation inhibitors; Potency, µM (top dose mostly 57.7 µM), without a hit: at the highest dose activity change, negative = decrease; 280,000 tested, 0.93% active; tau K18 P301L Alexa594 fluorescence, heparin fibrillization; further: potency means the concentration at half of the fitted maximal effect; nearly all actives have a fitted effect of over 55% in size
#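 Human tau K18 P301L (15 uM unlabeled, 0.24 uM Alexa 594-labeled) in 100 mM sodium acetate pH 7 with 20 uM heparin, 6 hr at 37 C. ThT 30 uM added, 1 hr ambient; Alexa 594 FP and total fluorescence read at 555/632 nm.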
# An asterisk follows results filed as active; ? = inconclusive; nt = no result shown; ! = a repeat was not active; [ ] = another dose, or the depositor's remark. Unless noted, the call rests on the fitted dose curve; in most records, active means well fitted curve in the direction sought with a large enough effect; inconclusive means small, poorly fitted or top-dose-only effect, or another doubt; inactive means no such curve, though single readings can be large; an effect the other way counts as inactive or inconclusive. Unless noted, on the % scale 0 is the no-effect control and ±100 the full control effect.
SMILES,TRb SRC2 PPI,TR SRC2 fluor cs,Tau FP inhib,PNC inhibitor,Tau ThT inhib,Tau fluor counter
Cc1cc(NC(=O)Nc2ccc(N(C)C)cc2)c2cc(F)cc(F)c2n1,-10%,-14%,-6%,nt,?,7.9µM*[quencher]
Cc1cc(C)c(C)c(C(=O)c2ccccc2C(=O)O)c1C,-4%,-4%,-2%,nt,-1%,6%
O=S(=O)(c1ccccc1)n1cc(-c2ccccn2)c(N2CCOCC2)n1,-4%,-1%,0%,nt,1%,-1%
O=C(CSc1nc2ccsc2c(=O)n1Cc1ccc(C(=O)O)cc1)NCc1ccco1,-3%,5%,-3%,-113*,-4%,-9%
Cc1ccc(C(=O)N2C3=C(CCCC3)C(=O)NC23CCCCC3)cc1,-4%,-1%,-5%,nt,-9%,-8%
Cc1cc(Nc2cccc(F)c2)nc(NCc2ccccc2)n1,7%,-2%,?,-20,0%,16µM*[quencher]
COc1ccc(C2=CC3=C(Br)C(=O)C(C)(O)C(=O)C3=CO2)cc1 (stereo not given),8%,-2%,?,nt,18µM*!,?
COC(=O)c1nn(-c2ccc(F)cc2)ccc1=O,-4%,-5%,10%,nt,-7%,-3%
CNCC(O)COc1ccccc1 (stereo not given),-3%,1%,-11%,50,-15%,-9%
O=C(CSc1nnc(-c2ccco2)n1Cc1ccccc1)NCc1ccccc1,-2%,1%,9%,200,10%,7%
CCCc1ccc(OCC(=O)Nc2sc3c(c2C(=O)OCC)CCC(C(C)(C)C)C3)cc1 (stereo not given),?,10µM*[quencher],2%,nt,-9%,-1%
Cn1c(Cc2cccs2)nnc1SC/C=C/c1ccccc1,-7%,-5%,7%,-100*,-14%,-2%
O=c1[nH]nc(CNc2ccc(O)cc2)c2ccccc12,28µM*,45µM*[fluorescent],?,42,32µM*,?
COc1ccc(Nc2nc3ccc(C)cc3nc2-n2nc(C)cc2C)cc1Cl,4%,2%,?,nt,-10%,14µM*[quencher]
O=C(/C=C\c1ccco1)Nc1cc([N+](=O)[O-])ccc1F,9%,-1%,-10%,-134*,-9%,-3%
CCCc1ccc(Oc2c(-c3ccc(O)c(C)c3O)n[nH]c2C)cc1,5%,1%,?,?,28µM*,13µM*[quencher]
Oc1cc(-c2ccccc2)c2ccccc2c1,0%,-1%,?,-11,14µM*,?
COc1ncnc2sc(-c3ccccc3)cc12,-3%,1%,-8%,13,-7%,-1%
CC(C)CC(=O)Nc1ccc2nc(SCC(=O)N3CCOCC3)sc2c1,-14%,1259µM*[quencher],-3%,nt,2%,-7%
C/C(=N\Nc1cccc([N+](=O)[O-])c1)c1cc2ccccc2o1,1%,-3%,8%,nt,?,?
O=C(NCCc1nc2ccccc2[nH]1)c1cccc(Br)c1,4%,-2%,4%,nt,-5%,-8%
O=C(O)c1cc(N=Nc2c(O)ccc3ccccc23)cc(C(=O)O)c1,12%,?,-4%,nt,16µM*,-11%
CCCC1C2CN(C(C)=O)CC=C2C(C#N)=C(N)C1(C#N)C#N (stereo not given),-17%,0%,-12%,-5,-9%,-7%
Cn1cnc2c1c(=O)n(Cc1cccc(Br)c1)c(=O)n2C,0%,4%,-8%,10,-2%,3%
COc1ccc(C(=O)NCc2ccccc2OC)c(OC)c1,-5%,2%,-2%,6,-10%,-3%
SMILES,TRb SRC2 PPI,TR SRC2 fluor cs,Tau FP inhib,PNC inhibitor,Tau ThT inhib,Tau fluor counter
CC(NC(=O)C(NC(=O)C1CCCN1C(=O)OC(C)(C)C)C(C)C)C(N)=O (stereo not given),-9%,-1%,-2%,-94*,1%,-1%
Brc1ccc(-c2ccc(/C=N/Nc3nncc(-c4ccccc4)n3)o2)cc1,1%,3%,11%,24,2µM*,-16%
O=C(/C=C/c1ccc2c(c1)OCCCO2)c1ccc2ccccc2c1O,4%,-2%,0%,-16,3.2µM*,?
CCOc1ccccc1NC(=S)N(CCN(C)C)C(C)c1ccncc1 (stereo not given),3%,2%,-6%,nt,-6%,-15%
COC(=O)C1(C)NC(c2ccco2)C2C(=O)N(c3ccc(F)cc3)C(=O)C21 (stereo not given),6%,-3%,-3%,nt,-3%,2%
CC1=NN2C(=N)/C(=C\c3cc(C)n(-c4cccc(C)c4)c3C)C(=O)N=C2S1,-2%,0%,-1%,nt,?,-4%
O=C(Nc1nccs1)c1cnccn1,-7%,-6%,4%,-100*,-5%,1%
O=c1c[n+]([O-])c2ccccc2n1OCc1c(F)cccc1F,2%,0%,0%,?,-16%,-5%
CN(Cc1ccccc1)c1ccc(N2C(=O)CCC2=O)cc1[N+](=O)[O-],-2%,-2%,11%,nt,?,-11%
Cc1cccc(-c2nc(SCC(=O)Nc3ccc4c(c3)OCO4)c(-c3ccccc3)[nH]2)c1,11%,-2%,?,nt,?,6.3µM*[quencher]
CCOc1cc(/C=N/Nc2ccc(C(=O)O)cc2)ccc1OC(=O)c1ccccc1C,0%,-4%,?,nt,nt,0.71µM*[quencher]
Nc1n[nH]c2ccccc12,1%,-2%,-3%,nt,-11%,-7%
CC(=O)Nc1sc(N/N=C\c2ccccc2F)nc1-c1cccs1,-5%,-6%,-2%,?,8.9µM*,?
COc1ccc(-c2oc3ccccc3c(=O)c2OCC(=O)O)cc1,-5%,0%,1%,nt,-2%,1%
Cc1ccc(NC(=O)C(Cc2c[nH]c3ccccc23)NC(=O)OCC(C)C)cc1 (stereo not given),-4%,3%,2%,nt,-14%,20µM*[quencher]
CCc1ccc2oc(-c3ccc(OC)cc3)cc(=Nc3c(C)n(C)n(-c4ccccc4)c3=O)c2c1,5%,-1%,9%,nt,11µM*,-30%
COc1cc(S(=O)(=O)Nc2ccccc2)ccc1N=Cc1c(C)[nH]n(-c2ccc(C)cc2)c1=O,12%,6%,0%,?,?,?
O=C(Nc1ccccc1)Nc1cccc(C(F)(F)F)c1,0%,1%,?,nt,1%,-30%
C/C(=C\C(=O)C(F)(F)F)Nc1cc(C)cc(C)c1,-17%,2%,-7%,-85*,-5%,-14%
CC(C)C(=O)c1cn(CC(=O)NCc2ccc3c(c2)OCO3)c2ccccc12,-5%,-4%,5%,210,11%,2%
CN(C)/C=N/c1sc2c(c1C#N)CCCCC2,-1%,-1%,10%,-11,-13%,-9%
Cc1nnc(N/N=C\c2ccc(-c3ccccc3[N+](=O)[O-])o2)n1N,-2%,-2%,?,38,10µM*,?
Cc1ccc(NC(=S)N(CCCN2CCCC2)Cc2cccn2Cc2ccc(Cl)cc2)cc1Cl,-2%,0%,0%,nt,?,?

# Screens from PubChem BioAssay.
